Experimental findings from PubChem BioAssay AID727 (The Scripps Research Institute Molecular Screening Center, 2007) are described below.

The whole screen tested about 97,000 compounds, of which about 810 (0.84%) were called active. Only a selection was taken, and actives are over-represented in it overall. Values without a mark were called inactive. Cut-off read from the data, not from the text of the source: active = inhibition above about 19%; inactive = the rest.

Focal adhesion kinase 1 (Homo sapiens), sequence (Q05397 whole entry, looked up): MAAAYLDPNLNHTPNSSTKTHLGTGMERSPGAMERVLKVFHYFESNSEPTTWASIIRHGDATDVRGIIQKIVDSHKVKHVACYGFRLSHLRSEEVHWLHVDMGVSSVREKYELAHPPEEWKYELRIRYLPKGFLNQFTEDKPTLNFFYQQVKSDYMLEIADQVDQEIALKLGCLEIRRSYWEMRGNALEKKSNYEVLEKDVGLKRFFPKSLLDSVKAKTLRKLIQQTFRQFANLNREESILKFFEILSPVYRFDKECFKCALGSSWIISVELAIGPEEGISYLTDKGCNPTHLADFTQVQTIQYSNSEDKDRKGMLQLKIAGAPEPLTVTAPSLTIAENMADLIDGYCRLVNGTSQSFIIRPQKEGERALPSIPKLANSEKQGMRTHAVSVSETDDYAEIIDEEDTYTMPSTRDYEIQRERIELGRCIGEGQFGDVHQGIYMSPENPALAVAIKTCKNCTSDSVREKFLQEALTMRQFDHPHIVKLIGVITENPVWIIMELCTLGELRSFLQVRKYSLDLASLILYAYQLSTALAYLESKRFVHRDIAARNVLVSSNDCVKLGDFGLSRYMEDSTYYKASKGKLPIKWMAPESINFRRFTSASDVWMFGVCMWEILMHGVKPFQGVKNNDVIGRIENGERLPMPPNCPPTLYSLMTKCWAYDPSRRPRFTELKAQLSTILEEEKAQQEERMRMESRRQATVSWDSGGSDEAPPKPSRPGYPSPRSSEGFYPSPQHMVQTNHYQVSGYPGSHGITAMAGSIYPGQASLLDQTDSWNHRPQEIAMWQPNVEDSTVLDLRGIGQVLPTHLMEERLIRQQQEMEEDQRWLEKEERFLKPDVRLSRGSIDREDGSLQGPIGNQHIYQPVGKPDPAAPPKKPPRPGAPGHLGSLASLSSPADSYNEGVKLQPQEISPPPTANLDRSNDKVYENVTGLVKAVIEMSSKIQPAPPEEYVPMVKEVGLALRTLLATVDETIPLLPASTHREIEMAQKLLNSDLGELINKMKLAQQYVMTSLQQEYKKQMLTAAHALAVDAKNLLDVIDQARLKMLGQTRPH

The experiment has as its target Focal adhesion kinase 1 (Homo sapiens) (UniProt Q05397). Kind of experiment: human PTK2 enzyme activity blockers – biochemical, primary screen (AID 727).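 Note: 0% = DMSO and 100% = reference compound high control.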 The following applies: biochemical FAK kinase activity assay; hits give high values;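 tested at 7 µM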.
For the compound `CC(C)(C)C(=O)c1cnc(Nc2ccccc2)s1`, the inhibition – broadly, the drop in the measured response relative to a control, in per cent – was 4.36%.

Regarding `CCCc1ccc(OCc2ccc(C(=O)N/N=C/c3cccc([N+](=O)[O-])c3)o2)c(OC)c1`, the inhibition was 1.02%.

`COCCn1c(C)cc(C(=O)CSc2ncnc3sc4c(c23)CCC4)c1C`: the inhibition was 83.3% (active).

Turning to `COc1ccccc1N(C)S(=O)(=O)c1ccc(C(=O)N2CCC(C(N)=O)CC2)cc1`, the inhibition is -1.2%.

As for `Cc1nc(NNC(=O)c2ccccc2)cc(-c2ccccc2)n1`, the inhibition was -0.62%.

With `COc1ccc(/C(N)=N/OC(=O)Oc2ccccc2)cc1`, the inhibition is 0.12%.

With `CCn1c(SC)nc(O)c(C(c2ccc(OC)c(O)c2)c2c(O)nc(SC)n(CC)c2=O)c1=O`, the inhibition was -2.86%.

As to `COc1cc(OC)c(NC(=O)c2ccc(Br)o2)cc1Cl`, the inhibition was 2.86%.

For `CSc1ccccc1C(=O)Nc1cccc(C(C)=O)c1`, the inhibition is 2.46%.

As to `CCCC(C)C(=O)Nc1ccc(NC(C)=O)cc1` (stereo unspecified), the inhibition was 0.18%.

For the compound `NC(=O)c1ncc(C(F)(F)F)cc1Oc1ccc(F)cc1`, the inhibition was 1.7%.

With `Cn1cccc1C(=O)Nc1nccs1`, the inhibition is 25.5% (active).

Turning to `CCCOc1ccc(NC(=O)C2CCCNC2=O)cc1` (stereo unspecified), the inhibition is 40.2% (active).

For `COc1ccc(OC)c(N=Cc2c(O)[nH]c3ccccc23)c1`, the inhibition was 13.7%.

For `C#CCN(N(C)c1ncc(C(F)(F)F)cc1Cl)S(=O)(=O)c1ccc2ccccc2c1`, the inhibition was -0.5%.

As to `CCOC(=O)C1=C(CN2CCc3ccccc32)NC(=O)NC1c1cc(C)ccc1C` (stereo unspecified), the inhibition was 4.94%.

On to `O=C(Nc1ccc(Cl)cn1)c1cnn2cccnc12`, for which the inhibition is 5.62%.

With `COc1ccc(OCCCC(=O)Oc2ccc(OC)cc2)cc1`, the inhibition was 0.13%.

As to `CC(c1ccccn1)N(CCN(C)C)C(=S)Nc1ccccc1F` (stereo unspecified), the inhibition was -1.18%.

Take `CCOc1ccc(N=Cc2c(O)n(-c3cccc(C)n3)c(=O)c3ccccc23)cc1`: the inhibition was -4.03%.

In the case of `COCCOC(=O)c1sc(=S)n(CCOC)c1N`, the inhibition was 0.4%.

With `O=C(Cn1cc(/C=N/NC(=O)c2cccc(C(F)(F)F)c2)c2ccccc21)Nc1ccc(F)cc1`, the inhibition is -6.09%.

For `Cc1nnc2sc(-c3ccco3)nn12`, the inhibition was 0.33%.

Take `Cc1cccc(N2CCN(C(=O)c3cnn4c(C(F)F)cc(-c5ccccc5)nc34)CC2)c1C`: the inhibition is 2.11%.

In the case of `CS(=O)(=O)Nc1cccc(C2=NN(S(=O)(=O)c3ccccc3)C(c3cccs3)C2)c1` (stereo unspecified), the inhibition is 1.03%.

Consider `Cc1cccn2c(=O)c3cc(C#N)c(=O)n(CCCN4CCOCC4)c3nc12`, for which the inhibition was 2.6%.

Turning to `O=C(CSc1nc2cccnc2n1Cc1ccccc1)N1CCc2ccccc21`, the inhibition is 1.41%.

For the compound `COc1cc(N=Cc2c(O)[nH]c3ccccc23)cc(OC)c1OC`, the inhibition is 73.4% (active).

For `O=C1CCN(C(=O)Nc2ccccc2)N1`, the inhibition is -0.01%.

On to `CN(CC(=O)Nc1cccc2c1CCCC2)S(=O)(=O)c1ccc(Cl)cc1`, for which the inhibition is 2.06%.

As for `CCN(CC)S(=O)(=O)c1cccc(C(=O)Nc2ccccc2)c1`, the inhibition is 7.09%.

For `Cc1c(NC(=O)c2cc(-c3ccc(Cl)s3)nc3ccccc23)c(=O)n(-c2ccccc2)n1C`, the inhibition is 2.95%.

With `Cc1cccc(COc2ccccc2/C=N/Nc2ccc([N+](=O)[O-])cc2)c1`, the inhibition is 14.6%.

Turning to `CC(=NCc1ccco1)C1=C(O)c2ccccc2C1=O`, the inhibition is 27.9% (active).

In the case of `N#C/C(=C\c1ccccc1)c1n[nH]c(Cn2cncn2)n1`, the inhibition is -0.5%.

Regarding `CN(C)/C(CN1CCCCC1)=C1\N=C(c2ccccc2)OC1=O`, the inhibition is -3.3%.

In the case of `Cc1ccccc1-n1c(C)cc(/C=N/NC(=O)c2ccc(CN3CCOCC3)cc2)c1C`, the inhibition was 5.57%.

Regarding `CCOC(=O)c1c(NC(=O)CSc2nnc(C)c(=O)[nH]2)sc2c1CCC2`, the inhibition is -5.37%.

As to `COc1ccccc1OCCNc1cc(N2CCOCC2)ccc1[N+](=O)[O-]`, the inhibition is 0.07%.

Regarding `O=C(Nc1cccc2ncccc12)c1ccc(-c2ccc(Cl)cc2Cl)o1`, the inhibition is 9.2%.

As for `O=C1CSC2=NCN(c3ccccc3)CN12`, the inhibition was 3.72%.

For `COC(=O)/C(=C\Nc1ccccc1)NC(=O)c1ccc(Cl)cc1Cl`, the inhibition was 0.67%.

`CCOc1cc2[nH]c(=S)n(Cc3ccc(C(=O)NCCOC)cc3)c(=O)c2cc1OCC`: the inhibition is 1.95%.

In the case of `CC(=C1C(=O)c2ccccc2C1=O)N1CCN(c2ccccn2)CC1`, the inhibition was -0.27%.

Take `Cc1cc2cc3c(N)[nH]nc3nc2cc1C`: the inhibition was 38.5% (active).

In the case of `C[C@H](NC(=O)OC(C)(C)C)c1nnc(SCC(=O)Nc2ccc(Br)cc2)o1`, the inhibition was -1.41%.

Turning to `S=c1[nH]nc(-c2ccco2)n1/N=C/c1ccc(Br)s1`, the inhibition was 15.6%.

`O=C(Cc1ncc(C(F)(F)F)cc1Cl)Nc1cccc(Br)c1`: the inhibition was -7.54%.

As to `CCN1CCN(c2ccc([N+](=O)[O-])cc2C(=O)c2ccc(Cl)cc2)CC1`, the inhibition is -2.69%.

On to `Cc1ccc(S(=O)(=O)/N=C(/Nc2ccccn2)c2ccc(Cl)cc2)cc1`, for which the inhibition was -9%.

For the compound `O=C1C(=O)N(c2ccccc2)c2ccccc21`, the inhibition is -1.97%.

In the case of `Cc1cccc(Nc2ccccc2C(=O)NCc2ccco2)c1C`, the inhibition is -0.25%.

As for `Cc1cc(C)nc(-n2nc(C)cc2NC(=O)c2ccc(Br)o2)n1`, the inhibition was 19.6% (active).

Turning to `C=C(C)CNC(=S)/N=c1\scc(C)n1CC`, the inhibition was -6.21%.

Consider `COc1ccc(C2(CNC(=O)C(c3ccccc3)c3ccccc3)CCOCC2)cc1OC`, for which the inhibition was 1.78%.

Take `CCN(CC)S(=O)(=O)c1ccc2c3c(cccc13)C(=O)S2`: the inhibition is 36% (active).

Turning to `CCn1c(CNC(=O)c2ccccc2)nnc1SCC(=O)N1CCN(c2ccccc2)CC1`, the inhibition was 1.01%.

Take `Cc1cccc(NC(=O)Cn2cc(C(=O)c3ccco3)c3ccccc32)c1`: the inhibition is -4.82%.

For the compound `COc1ccc(CN(Cc2ccco2)S(=O)(=O)c2ccc(S(=O)(=O)N3CCCC3)cc2)cc1`, the inhibition was -0.01%.

As for `Clc1ccccc1CSc1nnc(-c2ccco2)c(-c2ccco2)n1`, the inhibition is 31.9% (active).

`Cc1cccc(-n2nc3c(c2NC(=O)c2ccc(Br)o2)CSC3)c1C`: the inhibition is -10.1%.

For the compound `Cc1ccc(CN(N=Nc2nonc2N)c2nonc2N)c(C)c1`, the inhibition was -1.18%.

In the case of `Cc1ccc(C(=O)N/C(=C/c2ccco2)C(=O)NCCc2c[nH]c3ccccc23)cc1C`, the inhibition is 4.25%.

For the compound `Cc1nn(-c2ccccc2)c(Cl)c1C(=O)Nc1ccccc1`, the inhibition is 1.43%.

As for `CCN(c1ccccc1)S(=O)(=O)c1ccc(NC(=O)C(C)(C)C)cc1`, the inhibition is -0.76%.

As for `COC(=O)CN(C(=S)Nc1ccc(Cl)cc1)C1CC(=O)N(c2ccc(OC)cc2)C1=O` (stereo unspecified), the inhibition was 1.24%.

Consider `CC(C)N1C(=S)SC(C)(C)C1n1oc(=O)n(-c2ccc(Cl)c(Cl)c2)c1=O` (stereo unspecified), for which the inhibition was 1%.

In the case of `Cc1cc(NC(=O)c2cnn3cccnc23)n(-c2ccccc2)n1`, the inhibition was 20.4% (active).

With `C=CCn1c(=O)c2ccccc2n2c(SCC(=O)N3CCCc4ccccc43)nnc12`, the inhibition was 5.22%.

Take `Cc1nn(Cc2ccc(C(=O)N3N=C(C(F)F)CC3(O)C(F)F)cc2)c(C)c1[N+](=O)[O-]` (stereo unspecified): the inhibition is -1.38%.

For `CN(C)/C=C(\C#N)C(=O)c1cccnc1Oc1ccc(F)cc1F`, the inhibition is -5.85%.

As for `CCc1ccc(CNC(=O)C2CC(=O)N(CCc3ccc(C)cc3)C2)cc1` (stereo unspecified), the inhibition is -1.09%.

For the compound `Cc1ccc(OCC(=O)N/N=C/c2ccncc2)cc1`, the inhibition is 1.58%.

With `CCc1ccccc1NC(=O)CSc1nnc([C@@H](NC(=O)OC(C)(C)C)C(C)C)o1`, the inhibition was -2.32%.

In the case of `Oc1ccccc1/C=N/n1c(-c2cccs2)n[nH]c1=S`, the inhibition was 29.4% (active).

In the case of `CCn1nnnc1SCC(=O)c1ccc(C)cc1C`, the inhibition is 21.8% (active).

Consider `Cn1c(CCN2CCCCCC2)nc2cc(NC(=O)Nc3ccccc3)ccc21`, for which the inhibition is 22.2% (active).

For the compound `CNC(=O)c1csc(-c2ccccc2)n1`, the inhibition is -0.71%.

As for `CC1CCN(C(=O)c2cc3nc(C4CC4)cc(C(F)(F)F)n3n2)CC1`, the inhibition was 0.8%.

With `COc1cccc(C(=O)NNC(=O)c2ccccc2Br)c1`, the inhibition is -3.7%.

As for `Cc1cccc(NC(=S)N2CCC(c3nc4ccccc4s3)CC2)c1`, the inhibition is 0.28%.

For the compound `CCN(CC)S(=O)(=O)c1cc([N+](=O)[O-])ccc1NNC(=O)Nc1ccccc1`, the inhibition was 22.7% (active).

For `Cc1nn(C)c(Oc2ccccc2)c1CCNS(=O)(=O)c1ccc(F)cc1`, the inhibition is 0.76%.

In the case of `CC(CNc1ccc([N+](=O)[O-])cc1)NC(=O)c1ccccc1Br` (stereo unspecified), the inhibition was 1.61%.

As for `CCc1nnc(NC(=O)c2nc3nccc(C)n3n2)s1`, the inhibition is -3.17%.

In the case of `CCNC(=O)c1sccc1-n1cccc1`, the inhibition was -1.65%.

As to `CCC(C)NC(=O)CCCc1ccccc1` (stereo unspecified), the inhibition is 2.61%.

In the case of `C=CCNc1nc(N)c(C(=C(C#N)C#N)c2ccccc2)s1`, the inhibition was 9.82%.

In the case of `Cc1nn(C)cc1CNC(=O)Nc1ccc(Cl)cc1`, the inhibition is 0.55%.

`O=C(Nc1ccc(Cl)cc1)OCc1cc(-c2ccccc2)on1`: the inhibition was -6.39%.

In the case of `CCOc1ccc(NC(=O)CC2NCCNC2=O)cc1` (stereo unspecified), the inhibition is 0.06%.

`CCCCC(C(=O)OCC(=O)c1ccc(OC)cc1)N1C(=O)c2ccccc2C1=O` (stereo unspecified): the inhibition was 0.79%.

For `COc1ccc(C(=S)Nc2ccccc2)cc1`, the inhibition was -5.15%.

For the compound `CC(C)CC(N=C1NC(C)(C)Cc2ccccc21)C(=O)O` (stereo unspecified), the inhibition was -1%.

In the case of `Cc1cc(C)c2c3c(sc2n1)C(c1ccccc1)C(C#N)=C(N)O3` (stereo unspecified), the inhibition was 1.94%.

For `Cc1cccc(N2CCN(C(=O)CN(C)S(=O)(=O)c3ccc4c(c3)CCC(=O)N4)CC2)c1C`, the inhibition is 4.5%.

Take `COc1ccc(C2C(C#N)=C(/N=C/N3CCOCC3)OC3=C2C(=O)CC(C)(C)C3)cc1OC` (stereo unspecified): the inhibition is 0.22%.

On to `CCOC(=O)CC(=O)CSc1nc(-c2ccccc2)cc(-c2ccc(Cl)cc2)c1C#N`, for which the inhibition is -8.83%.

Take `COc1ncnc2sc3c(c12)CCCC3`: the inhibition was 3.78%.

For `FC(F)(F)c1cccc(NC(=S)Nc2cccc(Cl)c2)c1`, the inhibition was -0.91%.

Turning to `CC(=O)c1ccc(Cc2ncc(C(F)(F)F)cc2Cl)s1`, the inhibition was 32.1% (active).

As for `CCCSc1nsc(N)n1`, the inhibition was -4.41%.

Consider `Nn1c(Cc2cccc3ccccc23)nnc1SCC(=O)N1CC(=O)Nc2ccccc21`, for which the inhibition is -1.43%.

On to `CCc1ccccc1NC(=O)CSc1nnc([C@@H](NC(=O)OC(C)(C)C)C(C)CC)o1` (stereo partly specified), for which the inhibition is 25.9% (active).

Turning to `COc1ccc(S(=O)(=O)N/N=C\c2ccc(OC)c(COc3ccc(C)cc3[N+](=O)[O-])c2)cc1`, the inhibition was 2.51%.

`OC(C#CCN1CCOCC1)(c1ccccc1)C1CCCCC1` (stereo unspecified): the inhibition was 0.89%.
